# Source: PubChem
# Only some compounds are listed: those with a hit (about 10% of all), similar ones and a draw of the others.
# Luciferase inh = inhibitors of firefly (Photinus pyralis) luciferase | P08659 | purified P. pyralis luciferase, luminescence, biochemical | Potency, µM (titrated, usually from 115 µM), usual class: inhibitors | 2.5% of 76,000 active | AID 1347043; also: nearly all actives have a fitted effect of over 65% in size
#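 Luminescence read by CCD imager after adding enzyme (10nM final) to wells holding compound, titrated in qHTS. Substrates 10uM each D-luciferin and ATP; buffer 50mM Tris acetate pH 7.5, 10mM Mg acetate, Tween-20, BSA.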
# HEK cytotox = HEK 293 cell cytotoxicity; HEK 293 viability, ATP luminescence (CellTiter-Glo), 48-72 h; Potency, µM (top dose mostly 115 µM), without a hit: at the top dose activity change, negative = cytotoxicity, hits mostly inhibitors; 6.6% of 94,000 active; also: nearly all actives have a fitted effect of over 60% in size
#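 Pintool-delivered compounds were incubated with HEK 293 cells (250 cells/well) at 37 degree Celsius for 48 or 72 hr. ATP-dependent luminescence (CellTiter-Glo) then reported remaining viable cells.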
# NPR1 antag = blocks ANP-stimulated signaling of human Npr1 receptor; HEK293 hNpr1 GloSensor cGMP, ANP-stimulated luminescence; Potency, µM (doses to about 46.3 µM), inactives show at the top dose activity change, negative = inhibition, actives largely listed as inhibitors; 1.6% of 76,000 active; calls by dose curve; also: nearly all actives have a fitted effect of over 60% in size
# Target sequence (P16066 whole entry, looked up): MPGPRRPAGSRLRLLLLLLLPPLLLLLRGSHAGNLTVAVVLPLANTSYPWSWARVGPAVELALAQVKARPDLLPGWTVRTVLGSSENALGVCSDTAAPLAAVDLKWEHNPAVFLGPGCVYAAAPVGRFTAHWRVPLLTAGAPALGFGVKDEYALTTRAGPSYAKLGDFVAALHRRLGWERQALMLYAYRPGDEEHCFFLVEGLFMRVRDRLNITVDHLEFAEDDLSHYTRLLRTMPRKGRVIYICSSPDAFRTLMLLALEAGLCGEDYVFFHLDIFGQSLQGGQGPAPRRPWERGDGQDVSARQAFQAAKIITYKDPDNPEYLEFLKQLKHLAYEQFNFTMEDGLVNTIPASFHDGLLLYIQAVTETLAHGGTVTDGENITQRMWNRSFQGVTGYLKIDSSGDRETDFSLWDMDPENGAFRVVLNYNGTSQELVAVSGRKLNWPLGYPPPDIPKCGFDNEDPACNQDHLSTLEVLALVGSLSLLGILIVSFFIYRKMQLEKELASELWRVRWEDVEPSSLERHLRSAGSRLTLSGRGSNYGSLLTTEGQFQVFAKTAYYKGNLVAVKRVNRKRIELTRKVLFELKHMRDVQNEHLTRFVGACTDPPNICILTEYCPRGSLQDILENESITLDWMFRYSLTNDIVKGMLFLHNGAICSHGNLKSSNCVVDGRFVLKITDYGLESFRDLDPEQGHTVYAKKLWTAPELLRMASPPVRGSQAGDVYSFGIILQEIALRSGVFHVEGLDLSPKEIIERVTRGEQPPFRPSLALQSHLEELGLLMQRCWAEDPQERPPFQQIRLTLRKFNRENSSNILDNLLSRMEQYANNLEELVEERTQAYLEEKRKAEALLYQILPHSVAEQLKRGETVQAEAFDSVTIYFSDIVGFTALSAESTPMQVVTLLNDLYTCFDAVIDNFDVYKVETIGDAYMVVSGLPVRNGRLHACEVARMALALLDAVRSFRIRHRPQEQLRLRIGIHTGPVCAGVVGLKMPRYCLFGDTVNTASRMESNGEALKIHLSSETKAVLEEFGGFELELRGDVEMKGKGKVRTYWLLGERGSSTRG
#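 HEK293 cells stably expressing human Npr1 and cGMP GloSensor pGS-40F, loaded 2 h with 2% GloSensor reagent, given compound 30 min at room temperature. Luminescence read before and 20 min after 0.1 nM hNppA.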
# 3T3 cytotox = kills NIH 3T3 cells; NIH 3T3 viability, CellTiter-Glo ATP luminescence, 48-72 h; Potency, µM (doses to about 96.7 µM), for inactives: at the top dose activity change, negative = cytotoxicity, hits mostly inhibitors; 4.3% of 94,000 active; also: nearly all actives have a fitted effect of over 55% in size
#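 First NIH 3T3 cells are plated at 400 cells/well; next compound is pinned in; then plates incubate 48 or 72 hr at 37 °C; finally CellTiter-Glo is added and luminescence read after 10 min.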
# GPT2 inh = GPT2 alanine aminotransferase inhibition; AID 1671188; Q8TD30; 0.25% of 100,000 active; Recombinant GPT2, coupled pyruvate oxidase/HRP Amplex Red fluorescence; Potency, µM (highest dose often 57.7 µM), for inactives: at the highest dose activity change, negative = inhibition, hits mostly inhibitors; also: nearly all actives have a fitted effect of over 60% in size
#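 Recombinant GPT2 (10ng/uL) with 250uM a-KG and 2mM L-alanine, 30 min at room temperature, in HEPES pH 7.5 buffer. Pyruvate detected by pyruvate oxidase/HRP/Amplex Red fluorescence after 30 min in the dark; AOA (50uM) as positive control.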
# An asterisk follows results filed as active; i = inactive; ? = inconclusive; / = no result shown; ! = not active in a repeat; [ ] = dose if it differs, or a comment. Unless noted, calls follow the shape of the dose curve; as a rule, active = well fitted curve in the direction sought with a large enough effect; inconclusive = small, poorly fitted or top-dose-only effect, or another doubt; inactive = no such curve, though single readings can be large; an effect the other way counts as inactive or inconclusive. % is scaled to controls: 0 for no effect and ±100 for the full control effect; potency is read from the fitted curve at half-maximal effect.
SMILES,Luciferase inh,HEK cytotox,NPR1 antag,3T3 cytotox,GPT2 inh
CC(C)CCN1CCC(N2CCN(C(=O)COc3ccccc3)CC2)C1=O (stereo not given),i,i,2.5%,0.7%,-7.5%
CC[C@H]1CN2CC[C@H]1C[C@@H]2COC(=O)Nc1ccc(C(C)(C)C)cc1,?,39.8µM*,6.0%[70.6 µM],39.8µM*,i
CC1CCN(C[C@H]2CN3CC[C@H]2C[C@@H]3CNC(=O)c2ccc(C(F)(F)F)cc2)CC1,i,?,1.4%[70.6 µM],?,-8.5%[88.5 µM]
COc1cc2c(cc1OC1CCCC1)NC(=O)C21CCN(Cc2ccccc2O)CC1,i,39.8µM*,-20.4%[70.6 µM],22.4µM*,-3.1%[88.5 µM]
O=C(NC[C@H]1C[C@@H]2CCN1C[C@@H]2CN1CCC(Cc2ccccc2)CC1)c1ccccc1,i,25.1µM*,0.1%[70.6 µM],25.1µM*,1.8%[88.5 µM]
CC1CCN(C[C@H]2CN3CC[C@H]2C[C@@H]3CNC(=O)Nc2ccsc2)CC1,i,-28.6%[172 µM],1.1%[70.6 µM],?,2.8%[88.5 µM]
COc1cc2c(cc1OC1CCCC1)NC(=O)C21CCN(Cc2cccnc2)CC1,i,100µM*,-7.8%[70.6 µM],?,-3.3%[88.5 µM]
CCOC(=O)[C@H]1CN(C(=O)NC2CCCC2)[C@]2(C)C(=O)N(CC3CC3)c3ccccc3[C@H]12,/,31.6µM*,/,?,i
COc1cc2c(cc1-c1ccc(N3CCN(C)CC3)nc1)NC(=O)C21CCN(C(C)=O)CC1,i,-9.5%,0.5%,?,?
C#C[C@H]1CN2CC[C@H]1C[C@@H]2CNC(=O)Nc1ccc(Oc2ccccc2)cc1,i,39.8µM*,-0.7%[70.6 µM],39.8µM*,4.2%[88.5 µM]
Cc1cccc(OCC(=O)N2[C@H]3CC[C@@H]2c2cnc(C)nc2C3)c1,i,i,10.5%,1.8%,?
CCOC(=O)[C@H]1CN(C(=O)c2cc(C)oc2C)[C@]2(C)C(=O)N(C)c3ccccc3[C@H]12,/,-32.9%[57.5 µM],/,?,i
CC(=O)c1cccc(NC(=O)OC[C@H]2C[C@@H]3CCN2C[C@@H]3c2cc(C3CCCC3)nc(C)n2)c1,i,14.1µM*,-7.7%,?,0.5%
COCCN1C(=O)CO[C@H]2CN(C(C)C)C[C@H]21,i,-24.0%[230 µM],6.3%[70.6 µM],-13.4%[230 µM],i
O=C(Cc1c[nH]c2ncc(-c3cccnc3)cc12)N1CCN(Cc2ccccc2)CC1,?,?,0.5%[70.6 µM],?,2.8%[88.5 µM]
CCC(CC)c1cc([C@H]2CN3CC[C@H]2C[C@@H]3CNC(=O)Nc2ccc(OC)cc2)nc(-c2ccncc2)n1,i,31.6µM*,-7.0%,?,i
O=C1NC[C@H]2CN(Cc3cccs3)CCN12,i,-3.6%[230 µM],4.9%[70.6 µM],-3.1%[174 µM],-4.5%[88.5 µM]
C=C[C@H]1CN2CC[C@H]1C[C@@H]2CNC(=O)Nc1ccc(Oc2ccccc2)cc1,i,100µM*,3.8%[70.6 µM],?,i
CC(=O)c1ccc(NC(=O)OC[C@H]2C[C@@H]3CCN2C[C@@H]3c2cc(C3CCCC3)nc(-c3ccncc3)n2)cc1,i,31.6µM*,-16.6%,22.4µM*,?
CCC(CC)c1cc([C@H]2CN3CC[C@H]2C[C@@H]3CNC(=O)Nc2ccc(C(C)=O)cc2)nc(-c2ccncc2)n1,i,25.1µM*,4.8%,17.8µM*,i
Cc1ncc2c(n1)C[C@@H]1CC[C@H]2N1C(=O)Nc1ccc(C)c(C)c1,i,3.4%,-1.1%,-12.1%,-6.1%
O=C(Nc1cccc(C(F)(F)F)c1)OC[C@H]1C[C@@H]2CCN1C[C@@H]2c1cc(C2CCCC2)nc(-c2ccncc2)n1,i,3.98µM*,?,?,4.6%
COc1cc2c(cc1OCc1ccccc1)NC(=O)C21CCN(Cc2ccccc2)CC1,i,31.6µM*,-25.2%[70.6 µM],31.6µM*,1.3%[88.5 µM]
COc1cc2c(cc1OCC1CC1)NC(=O)C21CCN(c2nc(C)cc(C)n2)CC1,i,?,5.1%[70.6 µM],?,3.0%[88.5 µM]
Cc1ccc(CN2C[C@@H]3C(C(N)=O)=NO[C@@H]3C2)nc1,i,-9.2%[230 µM],8.3%[70.6 µM],112µM*,-16.3%[88.5 µM]
SMILES,Luciferase inh,HEK cytotox,NPR1 antag,3T3 cytotox,GPT2 inh
O=C(NC[C@H]1C[C@@H]2CCN1C[C@@H]2CN1CCN(c2ccc(F)cc2)CC1)Nc1ccsc1,i,79.4µM*,0.6%,?,i
COc1ccc2c(c[n+](C)c3c4cc5c(cc4ccc23)OCO5)c1OC,/,/,/,/,10µM*!
COc1cc2c(cc1OCC1CC1)NC(=O)C21CCN(C(C)=O)CC1,i,-0.8%[172 µM],2.6%[70.6 µM],?,1.9%[88.5 µM]
COc1cc2c(cc1OCc1ccccc1)N(C(=O)[C@@H]1CCCO1)CC21CCN(C)CC1,i,-16.7%[172 µM],5.2%[70.6 µM],?,-1.4%[88.5 µM]
O=C(N[C@@H](COc1ccc2[nH]c(=O)[nH]c2c1)c1ccccc1)c1cccn(Cc2ccc(F)c(F)c2)c1=O,/,/,/,/,-7.2%
O=C(CN1CCCC1=O)NCc1ccc(F)cc1Cl,?,0.5%,-0.3%,-0.9%,i
CSc1cccc(NC(=O)NC[C@H]2C[C@@H]3CCN2C[C@@H]3CN(C)c2ccccc2)c1,?,25.1µM*,-17.2%[70.6 µM],31.6µM*,i
COc1cc2c(c(OC)c1OC)-c1ccc(SC)c(=O)cc1[C@@H](NC(C)=O)CC2,/,/,/,/,i
COc1cc2c(cc1OC1CCCC1)NC(=O)C21CCN(Cc2nccs2)CC1,i,100µM*,-3.7%[70.6 µM],?,i
CC[C@H]1CN2CC[C@H]1C[C@@H]2CNC(=O)Nc1cccc(SC)c1,i,-23.8%[172 µM],2.4%[70.6 µM],-21.7%[174 µM],-8.5%[88.5 µM]
COc1cc2c(cc1Oc1ccccc1)NC(=O)C21CCN(Cc2ccccc2)CC1,i,28.2µM*,?,28.2µM*,?
COc1ccc2c(c1)C1(CCN(C(=O)Nc3cccc(C)c3)C1)C(=O)N2C (stereo not given),i,-15.9%,-8.2%,-6.5%,i
Cc1nc(-c2ccc(N(C)C)cc2)cc([C@H]2CN3CC[C@H]2C[C@@H]3CNC(=O)c2ccco2)n1,?,?,-3.1%,?,0.0%
COc1cc2c(cc1OCc1ccccc1)N([S+](=O)([O-])c1ccccc1C(F)(F)F)CC21CCN(C)CC1,i,20µM*,-15.0%,12.6µM*,-59.9%
CCC(CC)c1cc([C@H]2CN3CC[C@H]2C[C@@H]3CNC(=O)COC)nc(-c2ccncc2)n1,i,-14.1%,2.7%,?,-3.3%
CSc1ccc(-c2ccc(=O)n3c2[C@@H]2C[C@@H](CN(S(C)(=O)=O)C2)C3)cc1,i,0.9%[172 µM],4.5%[70.6 µM],-1.3%[174 µM],0.5%[88.5 µM]
CCc1cnc(N2CCC3(CC2)C(=O)Nc2cc(OCC4CC4)c(OC)cc23)nc1,i,112µM*,6.5%[70.6 µM],100µM*,3.6%[88.5 µM]
